The supplement of paper PMC6522484
± gives the standard deviation of the averaged measurements.

system: DLD1; test: cell viability (CellTiter-Glo) relative to plate median (fraction of plate median); higher = more viable cells; settings: 10 µM; treatment time 24 h; reporter: 7TFP
Procedure, shortened: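 Reporter and viability luminescence were measured in colorectal cancer cells stably carrying lentiviral TCF/Wnt firefly luciferase reporters. The cells were exposed to kinase inhibitor library compounds at a final 10 µM for 24 h, starting 24 h after seeding in 384-well plates. Each well was normalised to the plate median (webcellHTS2, additive, no log transformation), and two independent replicates were averaged.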

SMILES | cell viability
CCCCCCCCCCCCc1ccc(S(=O)(=O)Nc2nncs2)cc1 | 1.03 ± 0.05
O=C1NC(=O)C(c2ccccc2[N+](=O)[O-])=C1Nc1ccc(O)c(Cl)c1 | 1.13 ± 0.2
CNC(=O)c1cc(Oc2ccc(NC(=O)Nc3cc(C(C)(C)C)nn3-c3ccc4ncccc4c3)c(F)c2)ccn1 [DCC-2036 (Rebastinib)] | 1.1 ± 0.13

same assay, conditions: 10 µM; treatment time 24 h; reporter: TCF4/Wnt

SMILES | cell viability
O=C(O)c1ccc(Nc2ncc3c(n2)-c2ccc(Cl)cc2C(c2c(F)cccc2F)=NC3)cc1 | 0.993 ± 0.067
O=C(c1ccc(/C=C/c2n[nH]c3ccccc23)cc1)N1CCNCC1 | 1.14 ± 0.071
Cc1[nH]c(/C=C2\C(=O)Nc3ccc(S(=O)(=O)N(C)c4cccc(Cl)c4)cc32)c(C)c1C(=O)N1CCN(C)CC1 | 1.04 ± 0.066
Nc1cc(C(F)(F)F)c(-c2cc(N3CCOCC3)nc(N3CCOCC3)n2)cn1 | 0.9145 ± 0.0078
COC(=O)Nc1ccc(-c2nc(N3CCOCC3)c3cnn(C4CCN(Cc5cccnc5)CC4)c3n2)cc1 | 0.872 ± 0.036
Fc1cc(-c2cccc3ncc(-c4cnn(C5CCNCC5)c4)nc23)cc(F)c1CN1CCOCC1 | 0.981 ± 0.055
COCC(=O)NC/C=C/c1ccc2ncnc(Nc3ccc(Oc4ccc(C)nc4)c(C)c3)c2c1 | 1.035 ± 0.0071
COc1cc2ncnc(Nc3cccc(Br)c3)c2cc1OC | 1.07 ± 0.064
Nc1ccc(-c2ccc3ncc4ccc(=O)n(-c5cccc(C(F)(F)F)c5)c4c3c2)cn1 [Torin 2] | 0.9595 ± 0.005
Oc1cccc(-c2nc(N3CCOCC3)c3oc4ncccc4c3n2)c1 | 0.917 ± 0.038
Cc1cccc(-c2[nH]c(C(C)(C)C)nc2-c2ccc3nccnc3c2)n1 | 1.06 ± 0.14
Cc1ncc(-c2ccnc(Nc3ccc(S(C)(=O)=O)cc3)n2)n1C(C)C | 1.32 ± 0.099
CN1CCN(c2nc(C3=C(c4c[nH]c5ccccc45)C(=O)NC3=O)c3ccccc3n2)CC1 [Sotrastaurin (AEB071)] | 1.045 ± 0.0071
C[C@@H](N)[C@H]1CC[C@H](C(=O)Nc2ccncc2)CC1 | 1.03 ± 0.05
CC(C)(C)c1cc(/C=C(\C#N)C(N)=S)cc(C(C)(C)C)c1O [Tyrphostin AG 879 (AG 879)] | 0.911 ± 0.098
c1cncc(CN2CCC(n3ncc4c(N5CCOCC5)nc(-c5ccc6[nH]ccc6c5)nc43)CC2)c1 | 0.9595 ± 0.005
CCS(=O)(=O)c1cccc(-c2cc(C(=O)NC3CCN(C)CC3)c(C)c3[nH]c4ncc(C)cc4c23)c1 | 1.1 ± 0.057
COC(=O)c1ccc2c(C(=Nc3ccc(N(C)C(=O)CN4CCN(C)CC4)cc3)c3ccccc3)c(O)[nH]c2c1 [BIBF1120 (Vargatef)] | 1.04 ± 0.014
C#Cc1cccc(Nc2ncnc3cc(OCCOC)c(OCCO)cc23)c1 [OSI-420 (Desmethyl Erlotinib)] | 0.954 ± 0.011
Cc1csc(-c2nnc(Nc3ccc(Oc4ncccc4-c4ccnc(N)n4)cc3)c3ccccc23)c1 | 1.03 ± 0.035

SMILES | cell viability
CCc1cc(Nc2nccc(-c3c(-c4ccc(OC)c(C(=O)Nc5c(F)cccc5F)c4)nc4ccccn34)n2)c(OC)cc1N1CCC(N2CCN(S(C)(=O)=O)CC2)CC1 | 0.995 ± 0.12
CN1CCN(c2ccc3nc(-c4c(N)c5c(F)cccc5[nH]c4=O)[nH]c3c2)CC1 [Dovitinib (TKI-258)] | 0.908 ± 0.033
c1ccc2c(-c3cnn4cc(-c5ccc(N6CCNCC6)cc5)cnc34)ccnc2c1 | 0.874 ± 0.093
O=C1NC(=O)/C(=C\c2ccc3nccnc3c2)S1 | 1.04 ± 0.063
COc1cc2nccc(Oc3ccc(NC(=O)NC4CC4)c(Cl)c3)c2cc1C(N)=O [E7080 (Lenvatinib)] | 0.932 ± 0.069
CC(C)(C)c1cnc(CSc2cnc(NC(=O)C3CCNCC3)s2)o1 | 1.06 ± 0.23
CCS(=O)(=O)Nc1ccc2c(c1)/C(=C(/Nc1ccc(CN3CCCCC3)cc1)c1ccccc1)C(=O)N2 [Hesperadin] | 1.14 ± 0.085
CNC(=O)c1cc(Oc2ccc(NC(=O)Nc3ccc(Cl)c(C(F)(F)F)c3)c(F)c2)ccn1 [Regorafenib (BAY 73-4506)] | 0.985 ± 0.092
CCc1cc2c(cc1N1CCC(N3CCOCC3)CC1)C(C)(C)c1[nH]c3cc(C#N)ccc3c1C2=O | 0.995 ± 0.064
CCC[C@H](NC(=O)/C(C#N)=C/c1cccc(Br)n1)c1ccccc1 | 0.532 ± 0.038
COc1cc2c(Nc3ccc(NC(=O)c4ccccc4)cc3)ncnc2cc1OCCCN1CCOCC1 | 0.872 ± 0.042
O=C(NOCC(O)CO)c1cc(Br)c(F)c(F)c1Nc1ccc(I)cc1F (stereo not drawn) | 0.96 ± 0.13
O=C(NC1CCNCC1)c1n[nH]cc1NC(=O)c1c(Cl)cccc1Cl | 1.16 ± 0.18
CC[C@H](Nc1ncnc2[nH]cnc12)c1nc2cccc(F)c2c(=O)n1-c1ccccc1 | 0.999 ± 0.086
C=CC(=O)Nc1ccc2ncnc(Nc3ccc(OCc4cccc(F)c4)c(Cl)c3)c2c1 | 1.06 ± 0.085
COc1ccc(COc2cc3oc(=O)c4cc(C(C)O)ccc4c3cc2OC)cc1 (stereo not drawn) [Palomid 529] | 1.09 ± 0.021
O=C(Nc1c[nH]nc1-c1nc2ccc(CN3CCOCC3)cc2[nH]1)NC1CC1 | 0.817 ± 0.022
CCCCCCCCCCCCc1ccc(S(=O)(=O)Nc2nncs2)cc1 | 0.966 ± 0.037
O=C1NC(=O)C(c2ccccc2[N+](=O)[O-])=C1Nc1ccc(O)c(Cl)c1 | 1.07 ± 0.035
CNC(=O)c1cc(Oc2ccc(NC(=O)Nc3cc(C(C)(C)C)nn3-c3ccc4ncccc4c3)c(F)c2)ccn1 [DCC-2036 (Rebastinib)] | 1.265 ± 0.0071
